Measurements reported in PubChem BioAssay.
Records with an inconclusive call do not appear. Calls of active or inactive are those of the source.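 Rule for the calls, unless noted: active = viability loss from added drug above about 55%, and viability with drug at most 40%, in both replicates (limit read from the data, passing the limit was not always enough); inconclusive = both conditions met in only one replicate; inactive = neither replicate meets both conditions.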

Tests used:
[1] = viability gain of MRP-1-high H69AR cells under doxorubicin, pilot screen, MRP-1 activator project, CellTiter-Glo, duplicate (AID 807;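 active = viability increase at or above a cutoff of the median across tested compounds plus 3 SD, cut at about 8.5% in these data, passing the limit was not always enough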;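 note: compound pretreatment 18-22 h then 72 h combined with doxorubicin; 0% = doxorubicin alone and 100% = vehicle without doxorubicin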); conditions: H69AR viability with doxorubicin, CellTiter-Glo luminescence; at 10 µM; stronger effect = higher value
[2] = growth suppression of beta-catenin knockout HCT116, pilot screen, human colon tumor cells (AID 823;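 active = cell viability at or below a set limit in both duplicate runs, the limit being the all-compound median minus 4 SD, cut at about 23% in these data, passing the limit was not always enough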;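 note: 0% = wells killed by 20 µM Hyamine and 100% = untreated DMSO cell wells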); conditions: CellTiter-Glo, 60 h, at 10 µM, stronger effect = lower value
[3] = growth suppression of PTEN-deleted HCT116, pilot screen, cell-based, HCT116 clonal line, CellTiter-Glo (AID 824;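 active = viability at or below 27.92% in each of two runs, the all-compound median minus 4 SD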;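 note: 0% = 20 µM Hyamine control and 100% = vehicle cell control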); conditions: 60 h, at 10 µM, stronger effect = lower value
[4] = inhibitors of the yeast RAM network, pilot screen, dse1pr::URA3 reporter, 5-FOA selection (AID 869;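 active = inhibition over a set limit, the all-compound mean plus 3 SD, in both replicate runs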;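 note: 0% = DMSO wells with no growth and 100% = 10 µM 1-NA-PP1 with full growth; RAM network block rescues cells from 5-FOA so hits raise OD615 growth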); conditions: S. cerevisiae dse1pr::URA3 5-FOA growth, OD615, 2 d; at 10 µM; stronger effect = higher value; strain carries analog-sensitive mutant Cbk1 kinase
[5] = RAM signaling pathway blockade in yeast – S. cerevisiae, Pdr1DBD-CYC8 efflux-inhibited sensitized strain, primary screen (AID 1298;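 active = RAM network inhibition above 8.4% in each of two replicates, 3 SD over the compound average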;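 note: 0% = DMSO untreated cells without growth and 100% = 10 µM 1-NA-PP1 full growth; higher means more yeast growth rescued from 5-FOA killing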); conditions: S. cerevisiae cbk1-as DSE1-URA3 strain, 5-FOA growth OD615, 2 d; at 50 µM; stronger effect = higher value
[6] = reducers of endogenous Her2 protein level, primary screen, SKBR3 breast tumor cells, AlphaScreen, ATP viability (AID 461;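 active = Her2 level under about 52% in both replicate screens, with viability over 70% of control, limit read from the data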;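 for Her2 level: lower value means less Her2 protein in the cells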;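 for viability: percent of carrier control wells set as 100% viability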); conditions: 18-24 h, measured here: SKBR3 viability, ATP luminescence, at 10 µM
[7] = target: Receptor tyrosine-protein kinase erbB-2 (Homo sapiens) (UniProt P04626); assay: as above; conditions: 18-24 h, at 10 µM, stronger effect = lower value
Receptor tyrosine-protein kinase erbB-2 (Homo sapiens), sequence (P04626 whole entry, looked up): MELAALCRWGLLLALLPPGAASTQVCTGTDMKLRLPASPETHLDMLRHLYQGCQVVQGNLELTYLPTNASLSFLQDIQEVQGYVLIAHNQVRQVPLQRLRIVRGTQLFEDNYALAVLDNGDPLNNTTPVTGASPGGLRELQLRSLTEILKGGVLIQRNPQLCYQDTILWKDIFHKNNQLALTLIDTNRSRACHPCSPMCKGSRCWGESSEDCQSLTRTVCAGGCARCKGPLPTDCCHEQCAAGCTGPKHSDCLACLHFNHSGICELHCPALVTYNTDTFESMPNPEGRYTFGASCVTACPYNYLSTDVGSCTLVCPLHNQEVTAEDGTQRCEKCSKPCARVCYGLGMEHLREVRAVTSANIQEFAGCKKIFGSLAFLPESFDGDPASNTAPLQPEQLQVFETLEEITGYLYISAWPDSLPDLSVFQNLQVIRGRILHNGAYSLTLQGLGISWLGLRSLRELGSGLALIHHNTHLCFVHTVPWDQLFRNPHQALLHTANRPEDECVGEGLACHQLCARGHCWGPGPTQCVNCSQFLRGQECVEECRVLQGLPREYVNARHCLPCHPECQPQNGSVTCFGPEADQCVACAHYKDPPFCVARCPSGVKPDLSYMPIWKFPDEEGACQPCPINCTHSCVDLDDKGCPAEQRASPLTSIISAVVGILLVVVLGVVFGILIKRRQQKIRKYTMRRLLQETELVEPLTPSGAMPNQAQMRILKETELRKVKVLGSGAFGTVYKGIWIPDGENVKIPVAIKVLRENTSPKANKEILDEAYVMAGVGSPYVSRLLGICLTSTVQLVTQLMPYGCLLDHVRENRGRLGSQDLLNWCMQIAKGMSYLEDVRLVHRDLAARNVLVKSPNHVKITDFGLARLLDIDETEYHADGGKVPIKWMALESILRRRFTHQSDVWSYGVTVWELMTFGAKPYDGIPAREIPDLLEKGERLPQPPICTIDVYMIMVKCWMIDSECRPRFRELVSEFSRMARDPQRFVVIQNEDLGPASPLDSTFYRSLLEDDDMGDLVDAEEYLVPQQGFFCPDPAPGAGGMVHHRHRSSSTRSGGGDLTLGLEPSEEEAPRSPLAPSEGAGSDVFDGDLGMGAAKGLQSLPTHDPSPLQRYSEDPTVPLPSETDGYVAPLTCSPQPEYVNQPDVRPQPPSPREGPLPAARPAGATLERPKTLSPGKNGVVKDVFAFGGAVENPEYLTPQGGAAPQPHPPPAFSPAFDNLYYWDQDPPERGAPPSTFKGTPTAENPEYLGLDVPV

[8] = SK-BR-3 cell growth inhibitors, pilot screen, 24 h, human (AID 572;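 active = viability at or below 10% of carrier control in both of two separate runs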;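 note: compound exposure lasted between 18 and 24 h rather than exactly 24 h; 100% = carrier-treated control wells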); conditions: SK-BR-3 viability, CellTiter-Glo luminescence, at 10 µM, stronger effect = lower value
[9] = HUVEC growth inhibition – cell-based, human, primary screen (AID 575;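 active = viability at or below 30% in both replicate assays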;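 note: 100% = median of untreated cell wells with 0.1% DMSO on each plate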); conditions: HUVEC proliferation, CellTiter-Glo luminescence, 72 h; at 10 µM; stronger effect = lower value
[10] = growth inhibitors of H69AR lung tumor, primary screen, human, duplicate replicates (AID 580;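 active = viability at or under a set limit in both replicates, limit being median viability minus 3 SD, cut at about 48% in these data, passing the limit was not always enough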;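 note: 100% = mean luminescence of untreated wells and 0% = no signal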); conditions: H69AR lung tumor cells viability, ATP luminescence, 72 h; at 10 µM; stronger effect = lower value
[11] = reversal of MRP1-mediated doxorubicin resistance, pilot screen, H69AR cells, doxorubicin co-treatment (AID 601); conditions: CellTiter-Glo, 72 h, at 10 µM; for differential viability (reversal): stronger effect = higher value
[12] = Restrictive medium S. cerevisiae growth inhibition, OD615, pilot screen of yeast lifespan reduction project, restrictive growth control (AID 706;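 active = growth inhibition above a set limit, 3 SD over mean compound inhibition, in both replicates, cut at about 43% in these data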;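 note: modified DeaD lifespan yeast strain shifted to restrictive glucose medium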); conditions: OD615, 48 h, at 10 µM, stronger effect = higher value
[13] = H69AR cells + 2 uM doxorubicin, measured here: viability with 2 uM doxorubicin, stronger effect = lower value
[14] = H69AR cells, compound alone cytotoxicity

Row | Compound | viability increase [1] | viability [2] | viability [3] | inhibition [4] | RAM network inhibition [5] | viability [6] [%] | Her2 level [7] | viability [8] | viability [9] | viability [10] | differential viability (reversal) ([11]; H69AR cells + 2 uM doxorubicin) | viability [11, 13] [%] | viability [11, 14] [%] | growth inhibition [12]
1 | COc1ccc2cc(C(=O)Nc3c(C)n(C)n(-c4ccccc4)c3=O)sc(=O)c2c1OC | -1.5% (inactive) | 97.7% (inactive) | 92.6% (inactive) | 2.33% (inactive) | 0.16% (inactive) |  |  |  |  |  |  |  |  | 
2 | O=C(NCC1CCCCN1)c1cc(OCC(F)(F)F)ccc1OCC(F)(F)F (stereo unspecified) |  |  |  |  |  | 86 | 101% (inactive) | 86% (inactive) | 91.8% (inactive) | 97.9% (inactive) | -4.55% (inactive) | 102 | 97.9 | 
3 | COc1ccc(CN(CCN(C)C)c2ccccn2)cc1 |  |  |  |  |  | 91 | 104% (inactive) | 91% (inactive) | 97.4% (inactive) | 93.9% (inactive) | 19.5% (inactive) | 74.4 | 93.9 | 
4 | CC(=O)O[C@]1(C(C)=O)CC[C@H]2[C@@H]3C=C(C)C4=CC(=O)CC[C@]4(C)[C@H]3CC[C@@]21C |  |  |  |  |  | 97 | 88% (inactive) | 97% (inactive) | 113% (inactive) | 87.6% (inactive) | 23.2% (inactive) | 64.3 | 87.6 | 
5 | Cc1onc(-c2ccccc2)c1C(=O)N[C@@H]1C(=O)N2[C@@H]1SC(C)(C)[C@@H]2C(=O)O |  |  |  |  |  | 108 | 100% (inactive) | 108% (inactive) | 91.1% (inactive) | 101% (inactive) | 0% (inactive) | 101 | 101 | 
6 | CC(C)Sc1nc(O)c(Cc2ccccc2)c(=O)[nH]1 | -0.54% (inactive) | 104% (inactive) |  | 2.81% (inactive) | 6.91% (inactive) |  |  |  |  |  |  |  |  | -0.8% (inactive)
7 | CCCNCC(O)COc1ccccc1C(=O)CCc1ccccc1 (stereo unspecified) |  |  |  |  |  | 97 | 100% (inactive) | 97% (inactive) | 97.2% (inactive) | 87.1% (inactive) | 2.24% (inactive) | 84.8 | 87.1 | 
8 | COC(=O)[C@@H](N)Cc1ccc(O)cc1 |  |  |  |  |  | 106 | 108% (inactive) | 106% (inactive) | 82.9% (inactive) | 109% (inactive) | 15.7% (inactive) | 93.8 | 109 | 
9 | O=C(O)CCC(=O)Nc1ccc(S(=O)(=O)Nc2nccs2)cc1 |  |  |  |  |  | 122 | 98.5% (inactive) | 122% (inactive) | 75.4% (inactive) | 94.4% (inactive) | -2.46% (inactive) | 96.9 | 94.4 | 
